Compound activity from PubChem.
CtBP-E1A blk: blocks the CtBP interaction with E1A | AlphaScreen GST-E1A/His-CtBP binding, 1536-well; active compounds read low | activity change, % (test concentration not listed) | actives 0.49% (n = 340,000) | AID 651724; in the data active means activity change below about -65%; inconclusive means mostly about -30% to -63%; further: on the % scale 0 is the no-effect control and ±100 the full control effect
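AlphaScreen with 125 nM GST-E1A and 125 nM His-CtBP (5X stocks) in Tris pH 8.0, 300 mM NaCl, BSA, Tween 20, TCEP. Compounds preincubated 2 h at 37 deg C, then glutathione donor/nickel acceptor beads added for 1 h at 37 deg C in dark.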
G9a inh: blocks human histone lysine methyltransferase G9a; Q96KQ7; G9a H3K9 monomethylation, AlphaScreen, 2 h; Potency, µM (highest dose often 102 µM), inactives show top-dose activity, negative = inhibition, most hits filed as inhibitors; actives 8.8% (n = 350,000); AID 504332; further: potency means the concentration at half of the fitted maximal effect; on the % scale 0 is the no-effect control and ±100 the full control effect; nearly all actives have a fitted effect of over 75% in size
Target sequence (Q96KQ7 913-1193 limits assumed): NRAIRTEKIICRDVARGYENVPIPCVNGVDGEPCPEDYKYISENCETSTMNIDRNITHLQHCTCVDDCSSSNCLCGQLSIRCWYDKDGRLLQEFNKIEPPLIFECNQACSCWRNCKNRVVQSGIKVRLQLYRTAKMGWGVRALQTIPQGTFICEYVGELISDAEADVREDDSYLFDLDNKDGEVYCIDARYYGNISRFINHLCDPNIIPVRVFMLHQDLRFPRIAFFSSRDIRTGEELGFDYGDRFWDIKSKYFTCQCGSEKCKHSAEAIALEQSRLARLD
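Compounds were preincubated with 20 nM G9a for 15 min, after which biotinylated H3K9 peptide (500 nM) and SAM (20 uM) started a 2 h room-temperature reaction. Monomethylated product was quantified by antibody-based AlphaScreen chemiluminescence.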
Six1-Eya2 blk: inhibitors of human Six1/Eya2 interaction; Q15475+O00167; AlphaScreen GST-Six1/His-Eya2 binding, biochemical; active compounds read low; activity change, % (no concentration beside the values); actives 0.56% (n = 360,000); AID 651725; in the data active means activity change below about -65%; inconclusive means mostly about -30% to -63%; further: on the % scale 0 is the no-effect control and ±100 the full control effect
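Compounds are tested against tagged Six1 and Eya2 proteins bridged by glutathione donor and nickel acceptor beads; after a one-hour incubation at 37 °C without light, AlphaScreen emission is recorded.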
HP1b chromo inh: inhibitors of HP1-beta chromodomain binding to methylated histone tails; actives 0.56% (n = 390,000); P83916; Potency, µM (doses to about 114 µM), for the others: at the highest dose activity change, negative = inhibition, actives largely listed as inhibitors; AlphaScreen HP1-beta / biotin-H3K9me3 peptide binding; further: potency means the concentration at half of the fitted maximal effect; nearly all actives have a fitted effect of over 70% in size
Target sequence (P83916 whole entry, looked up): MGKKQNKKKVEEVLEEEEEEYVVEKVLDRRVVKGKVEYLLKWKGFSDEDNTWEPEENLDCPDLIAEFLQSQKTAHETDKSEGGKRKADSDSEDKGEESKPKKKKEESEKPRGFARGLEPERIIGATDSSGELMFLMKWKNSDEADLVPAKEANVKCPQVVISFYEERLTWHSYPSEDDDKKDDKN
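HP1-beta protein (50 nM final) preincubated 30 min at room temperature with biotinylated H3(1-18)K9me3 peptide (50 nM) in PBS pH 7.4, 0.01% Tween-20, then compound added for 30 min. AlphaScreen streptavidin donor/nickel chelate acceptor beads (10 ug/mL final), 30 min dark, luminescence read.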
BAZ2B block: inhibitors of human BAZ2B bromodomain. AlphaScreen BAZ2B-H3K14Ac peptide displacement. Potency, µM (titrated, usually from 114 µM), for the others: top-dose activity change, negative = inhibition, usual class: inhibitors. actives 4.4% (n = 360,000). AID 504333; further: potency means the concentration at half of the fitted maximal effect; on the % scale 0 is the no-effect control and ±100 the full control effect; nearly all actives have a fitted effect of over 60% in size
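Protein-peptide AlphaScreen: BAZ2B 50 nM, b-H3K14Ac 50 nM, 1x PBS pH 7.4 + 0.01% Tween-20. Preincubation 30 min RT; cpd 30 min RT (top 110 uM); beads 20 min RT, light-protected.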
JMJD2A Tudor: blocks the human JMJD2A Tudor domain; O75164; AlphaScreen JMJD2A-Tudor / H3K4me3 peptide binding; Potency, µM (highest dose often 114 µM), inactives show at the highest dose activity change, negative = inhibition, actives largely listed as inhibitors; actives 4.4% (n = 390,000); AID 504339; further: potency means the concentration at half of the fitted maximal effect; on the % scale 0 is the no-effect control and ±100 the full control effect; nearly all actives have a fitted effect of over 50% in size
* = called active by the depositor; ? = inconclusive; · = not tested or not shown; [ ] = remark or other dose. Compounds with a hit are over-represented: about 10% of the library has one in this group of screens. Unless noted, the call rests on the fitted dose curve; in most records, active means well fitted inhibition curve with a large enough effect; inconclusive means small, poorly fitted or top-dose-only effect; inactive means no such curve, though single readings can be large or run the other way.

SMILES | CtBP-E1A blk | G9a inh | Six1-Eya2 blk | HP1b chromo inh | BAZ2B block | JMJD2A Tudor
CC1CCc2sc(C(=O)Nc3ccc(N4CCOCC4)cc3)cc2C1 (centres undefined) | -24.3 | 31.6µM* | -25.3 | ? | ? | ?
Cc1cc(NC(=O)c2ccccc2)ncc1NC(=O)c1ccco1 | -2.6 | 25.1µM* | -3.0 | 18.0% | -12.5% | -11.3%
CCn1c(C)nc2cc(C(=O)NNC(=S)Nc3ccccc3)ccc21 | -25.1 | 44.7µM* | 33.9 | 28.2% | 0.3% | -9.8%
CC(=O)NC(c1ccccc1)c1c(O)ccc2ccccc12 (centres undefined) | 0.1 | 17.8µM* | -6.9 | 18.2% | 31.6µM* | -12.0%
COc1cccc(-c2cc(NC=O)c3ncc(-c4cc(OC)c(OC)c(OC)c4)n3c2)c1 | ? | · | -15.1 | · | · | ·
O=C(O)c1cccnc1SCC(=O)N1CCCCCC1 | 42.6 | 50.1µM* | 0.0 | 51.9% | -0.4% | -17.5%
Cc1cc(OCC(=O)c2ccc(F)cc2)ccc1N1C(=O)CCC1=O | 3.0 | -11.4%[59 µM] | -4.3 | 17.5% | -5.5% | 4.3%
O=C(O)c1ccc(N/N=C/c2ccc(OC(=O)c3ccccc3Cl)cc2)cc1 | -18.3 | 1.8%[59 µM] | -17.2 | ? | 89.1µM* | ?
C=CCn1c(-c2ccccc2OC)n[nH]c1=S | 1.1 | 2µM* | 1.6 | 41.4% | -9.5% | 6.31µM*
COCCN(CC(=O)Nc1ccccc1C(F)(F)F)C(=O)/C=C/c1cc(Cl)c2c(c1)OCCO2 | -7.9 | · | -7.2 | 12.6% | · | -9.8%
CCOc1ccc(NC(=O)CN2CCN(S(=O)(=O)c3ccc(OC)cc3)CC2)cc1 | · | -24.6%[59 µM] | · | -9.9% | -12.9% | -20.5%
COc1ccccc1NS(=O)(=O)c1cc(NC(=O)CCNC(C)=O)ccc1N1CCCCC1 | -0.9 | 3.6%[0.501 µM] | 5.3 | -9.8% | -29.7% | ?
COc1ccc(C2CC(=O)c3c(O)cc(O)cc3O2)cc1O (centres undefined) | -15.2 | · | -1.5 | 26.5% | · | -8.2%
COc1ccc(-n2c(CNC(=O)COc3ccc(Cl)cc3)n[nH]c2=S)cc1 | 16.6 | 2.51µM* | -1.9 | -5.9% | -6.4% | 12.6µM*
COc1ccc(OCC(=O)Nc2cc3c(cc2C(=O)O)OCCCO3)cc1 | -2.3 | 14.1µM* | 1.5 | 18.8% | 3.4% | -19.7%
Cc1cc(=O)[nH]c(SCCOc2ccc3c(c2)CCC3)n1 | 14.3 | 6.7%[59 µM] | 2.3 | 33.7% | 6.9% | -13.4%
Cc1ccc(C(=O)Nc2ccccc2C(=O)O)cc1S(=O)(=O)NC1CCCCC1 | -7.3 | 70.8µM* | -3.4 | 23.7% | 56.2µM* | -20.5%
COc1ccc(S(=O)(=O)N2N=C(c3cccc(NS(C)(=O)=O)c3)CC2c2ccco2)cc1 (centres undefined) | · | 44.7µM* | -24.2 | 66.1% | -29.9% | 2.7%
Cc1ccc(NC(=O)C(OC(=O)c2cc(C)oc2C)c2ccccc2)cc1 (centres undefined) | -3.4 | 79.4µM* | -3.9 | 17.2% | -4.8% | -9.3%
COC(=O)c1cccc(-n2c(=O)n(Cc3ccccc3)c(=O)c3[nH]cnc32)c1C | -8.4 | 17.8µM* | -0.4 | 4.8% | -5.2% | -13.6%
CN(C(=O)CN1CCN(c2ccc([N+](=O)[O-])cn2)CC1)c1ccccc1 | · | 24.7%[0.501 µM] | -18.1 | 28.1% | -11.0% | 2.9%
CCc1ccc(NC(=O)CSc2nc(C)c(C(=O)Nc3ccc(Cl)cc3)c(-c3ccc(OC)cc3)c2C#N)cc1 | · | 7.2%[59 µM] | · | 39.3% | -1.8% | -5.9%
C[C@H](CO)N1C[C@H](C)[C@@H](CN(C)Cc2ccc3c(c2)OCO3)Oc2ccc(NC(=O)Cn3cnnn3)cc2C1=O | 6.4 | · | -6.5 | 30.7% | · | -8.5%
N=c1c2c(ncn1-c1ccccc1)Oc1ccc3ccccc3c1C2c1ccc2c(c1)OCCO2 (centres undefined) | · | · | · | · | · | 22.4µM*
CN(C)C1C(=O)C(C(N)=O)=C(O)[C@@]2(O)C(=O)C3=C(O)c4c(O)ccc(Cl)c4[C@@H](O)C3C[C@@H]12 (some centres undefined) | · | 35.5µM* | · | · | · | ·
SMILES | CtBP-E1A blk | G9a inh | Six1-Eya2 blk | HP1b chromo inh | BAZ2B block | JMJD2A Tudor
CC(C)C(=O)NC(c1cccs1)c1cc([N+](=O)[O-])c2cccnc2c1O (centres undefined) | -91.0* | 14.1µM* | -97.3* | -0.1% | 5.01µM* | 15.8µM*
COc1ccc(C(=O)CSc2nnc(CNC(=O)c3ccc(OC)cc3)n2C)cc1 | 6.3 | ? | 3.0 | 14.8% | 3.7% | 50.1µM*
Cc1ccc(-c2csc3ncn(CC(=O)OC(C)C)c(=O)c23)cc1 | 6.8 | 23.2% | -1.0 | · | 0.3% | -12.5%
Cc1noc(C)c1COc1ccc(C(=O)OC(C)C(=O)Nc2ccc(S(=O)(=O)N3CCOCC3)cc2)cc1 (centres undefined) | 23.2 | 21.1%[59 µM] | 1.5 | 31.8% | 9.8% | 0.3%
Cc1cc(O)ccc1Nc1nc(-c2sc(N)nc2C)cs1 | -66.7* | 14.7%[59 µM] | ? | -31.2% | -2.3% | 50.1µM*
CCOC(=O)c1cccc(NC(=O)CN2CCN(c3ccc(OC)cc3)CC2)c1 | 0.0 | 56.2µM* | -26.0 | -24.4% | ? | ?
CC(NC(=O)COc1ccc(-c2nnco2)cc1)c1ccc(Cl)cc1Cl (centres undefined) | -4.1 | 44.7µM* | 4.0 | 12.0% | -3.2% | -9.1%
Cc1ccc(-n2nc(C)c3c2OC(N)=C(C#N)C3c2ccoc2)cc1 (centres undefined) | 1.6 | ? | -1.3 | 0.0% | ? | -36.0%
Cc1ccccc1CN1C(=O)CS/C1=N/N=C/c1ccco1 | -0.5 | 39.8µM* | -11.9 | -0.1% | ? | -21.6%
COc1ccc(N2CCN(C(=O)COC(=O)Cc3cccc(OC)c3)CC2)cc1 | 1.0 | 39.8µM* | -6.2 | -16.0% | -26.6% | -34.9%
CCOC(=O)C1CCCN(C(=O)c2cc(Cl)ccc2Cl)C1 (centres undefined) | 3.3 | 44.7µM* | 3.9 | 21.3% | -3.2% | -11.2%
Oc1cccc(Nc2nc(O)c(/C=C3\C=Nc4ccccc43)s2)c1 | ? | 50.1µM* | -16.6 | 11.3% | ? | -23.5%[11.4 µM]
COc1cccc(C2C(C#N)=C(N)Oc3cc(C)n(Cc4ccccn4)c(=O)c32)c1OC (centres undefined) | 4.3 | -6.0%[2.33 µM] | 12.2 | 24.1% | 5.9% | -4.7%
Cc1nc(SCC(=O)N2CCN(C(=O)c3ccco3)CC2)c2c(C)c(C)sc2n1 | 3.0 | 12.0%[59 µM] | 1.8 | -8.6% | 8.0% | -24.5%
Cc1ccc(N(C)C(=O)C2CCN(S(=O)(=O)c3c(C)noc3/C=C/c3c(C)cc(C)cc3C)CC2)cc1 | · | -0.9%[59 µM] | · | 2.4%[57 µM] | -15.0% | -24.3%
CCc1ccc(OCc2nc(-c3ccc(OC)cc3)no2)c(Br)c1 | · | 70.0%[59 µM] | · | 203.2% | 295.1% | 192.4%
CCc1ccc(NC(=O)N2CCN(C(=O)C3CCCO3)CC2)cc1 (centres undefined) | 6.1 | 34.3% | -2.0 | 24.9% | -9.4% | 0.0%
